Most compounds without a hit are left out; they make up all but 2% or so of the library.
Rin1-Abl PPI inh: blocks binding of human Rin1 to Abl. P00519+Q13671. TR-FRET Rin1/Abl binding, biochemical. inhibition, % at 7.35 µM. 0.4% of 360,000 active. AID 588664; in the data active = inhibition above about 5%, passing the limit was not always enough
TCR CD3 inh: inhibitors of human TCR-CD3 interaction; AID 651800; TAMRA-labeled TCR probe fluorescence, biochemical; inhibition, % at 9.4 µM; 0.37% of 360,000 active; in the data active = inhibition above about 19%;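 also: recombinant mutant TCR 2C K166C tagged with TAMRA read by polarization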
MBD2 DNA inh: blocks human MBD2 binding to methylated DNA | Q9UBB5 | TR-FRET, MBD2 binding to methylated oligonucleotide | inhibition, % at 4.4 µM | 0.31% of 370,000 active; in the data active = inhibition above about 13%
LEDGF integ inh: blocks HIV-1 LEDGF/p75-dependent DNA integration; 0.64% of 370,000 active; TR-FRET IN-LEDGF/p75 DNA integration, Eu/Cy5; inhibition, % at 3.7 µM;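 active = inhibition above the screen-wide mean plus 3 SD, cut at about 13% in these data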;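 also: signal is the Cy5 over europium emission ratio at 671 and 618 nm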
UHRF1 MBD2 ctr: blocks human UHRF1 binding to methylated DNA | 0.75% of 370,000 active | inhibition, % at 4.4 µM | AID 687016 | Q96T88 | UHRF1 binding to methylated oligo, TR-FRET; in the data active = inhibition above about 21%;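 also: UHRF1 SRA domain binding a hemimethylated CpG hairpin DNA probe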
Target sequence (Q96T88 whole entry, looked up, the tested form may be a part): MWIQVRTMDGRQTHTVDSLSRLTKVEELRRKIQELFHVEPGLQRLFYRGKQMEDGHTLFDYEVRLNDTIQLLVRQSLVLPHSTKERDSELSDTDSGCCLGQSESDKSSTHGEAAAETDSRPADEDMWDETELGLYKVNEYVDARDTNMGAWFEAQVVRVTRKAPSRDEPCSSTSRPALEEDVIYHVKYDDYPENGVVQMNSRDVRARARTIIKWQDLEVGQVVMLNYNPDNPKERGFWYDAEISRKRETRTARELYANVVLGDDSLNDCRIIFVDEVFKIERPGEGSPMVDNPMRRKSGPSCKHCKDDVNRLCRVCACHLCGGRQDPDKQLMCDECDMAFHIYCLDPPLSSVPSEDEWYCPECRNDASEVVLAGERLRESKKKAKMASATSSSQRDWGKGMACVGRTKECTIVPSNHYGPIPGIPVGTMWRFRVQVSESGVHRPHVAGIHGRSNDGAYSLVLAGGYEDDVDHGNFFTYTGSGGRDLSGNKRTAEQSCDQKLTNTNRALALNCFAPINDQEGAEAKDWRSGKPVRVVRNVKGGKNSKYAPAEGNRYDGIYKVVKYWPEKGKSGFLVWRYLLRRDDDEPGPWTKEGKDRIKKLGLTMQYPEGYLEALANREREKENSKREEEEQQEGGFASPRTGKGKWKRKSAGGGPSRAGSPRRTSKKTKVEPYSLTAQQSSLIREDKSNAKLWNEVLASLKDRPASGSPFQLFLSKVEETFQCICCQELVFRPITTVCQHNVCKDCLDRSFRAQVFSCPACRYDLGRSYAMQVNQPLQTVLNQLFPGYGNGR
Hits are given with their value; n = inactive; x = no result given.

SMILES	Rin1-Abl PPI inh	TCR CD3 inh	MBD2 DNA inh	LEDGF integ inh	UHRF1 MBD2 ctr
CN1CCC(CO)(Cc2ccccc2)CC1	n	n	n	n	22
COc1ccc(N2CCN(C(=O)COC(=O)CNC(=O)c3cccc(OC(F)F)c3)CC2)cc1	n	n	n	n	n
CC1(C(=O)Nc2cccc(C#N)c2)CCN1C(=O)C/C=C/c1ccccc1 (stereo not drawn)	n	n	n	n	24.2
C=CCOc1ccc(C(=O)N(Cc2ccc(N(C)C)cc2)C2CCS(=O)(=O)C2)cc1 (stereo not drawn)	n	n	n	n	63.0
CCOC(=O)N[C@H](C(=O)N1CCC[C@H]1C(=O)NC1CCCC1)C1CCCCC1	x	n	n	n	n
O=C1CC2(CCN(C(=O)c3ccc(F)cc3)CC2)Oc2ccccc21	n	n	n	40.1	n
Cc1cccc(S(=O)(=O)Nc2ccc(-c3ccc4nncn4n3)cc2)c1	n	n	n	n	n
CCOC(=O)C1CCCN(C(=O)c2cc(Cl)ccc2Cl)C1 (stereo not drawn)	n	n	n	n	21.9
CCC(=O)N(CCC(Cc1ccccc1)c1ccc2c(c1)OCO2)Cc1ccccc1F (stereo not drawn)	n	n	n	n	25.1
COc1ccc(/C([O-])=C(/C(=S)Nc2ccc(C)c(C)c2)n2c[n+](C)c3ccccc32)cc1OC	n	n	n	n	26.4
CC(=O)c1ccc(N(C(=O)CNC(=O)c2ccco2)C(C(=O)NC2CCCC2)c2ccc(C)o2)cc1 (stereo not drawn)	n	n	n	n	n
COC(=O)[C@H](CC(C)C)N(CCCc1cn(Cc2ccccc2)nn1)S(=O)(=O)c1ccccc1Br	x	x	n	n	n
O=c1[nH][nH]c2c(N=Cc3ccccc3O)ccc(F)c12	16.6	x	x	x	x
O=C(c1ccncc1)N1CC[C@H]2[C@H](CCCN2Cc2ccccc2)C1	x	x	n	n	n
Cc1cc(Nc2ccccc2C(=O)O)n2ncnc2n1	n	n	n	n	n
C[C@@H]1COc2cc(NCCO)ccc2S(=O)(=O)N1	x	n	n	n	22
COC(=O)C1CC(=O)N(c2ccc(OCc3ccccc3Cl)cc2)C1 (stereo not drawn)	n	n	n	n	24
Nc1ccn([C@@H]2O[C@H](C(=O)N3CCN(C(=O)C(F)(F)F)CC3)[C@@H](O)[C@H]2O)c(=O)n1	x	n	n	n	n
Cn1cc(Cc2ccc(C(=O)N3CCCCC3)cn2)c2ccccc21	n	n	n	n	n
COc1ccccc1NC(=O)CN1CCN(C(=O)c2ccco2)CC1	n	n	n	n	26.6
COc1cccc(Cn2c(NCc3ccco3)nc3c2c(=O)n(C)c(=O)n3C)c1	x	n	n	n	n
c1ccc(-c2ccc3ncccc3n2)cc1	n	n	n	n	n
COC(=O)[C@H]1C[C@@]2(n3ccc4ccccc43)c3ccccc3N(S(=O)(=O)c3ccccc3)[C@H]2N1	x	x	n	n	n
COc1ccc(-c2nnn(CC(=O)N(CCO)C(C(=O)NC3CCCC3)c3ccncc3)n2)cc1 (stereo not drawn)	n	n	n	n	n
CCOC(=O)C1CCCN(C(=O)c2ccc(Cl)cc2)C1 (stereo not drawn)	n	n	n	n	n
SMILES	Rin1-Abl PPI inh	TCR CD3 inh	MBD2 DNA inh	LEDGF integ inh	UHRF1 MBD2 ctr
Cc1nc(CSc2ccc(Cl)cc2)cc(N2CCOCC2)n1	n	n	n	n	n
COc1cc(CNC2CCCC2)c(Br)cc1OC1CCCC1	n	n	n	n	30
COc1ccc(Cl)c(Cn2c(NCc3ccco3)nc3c2c(=O)n(C)c(=O)n3C)c1	11	n	n	n	n
COc1cc(/C=N/NC(=O)C2(O)c3ccccc3-c3ccccc32)ccc1O	n	n	n	n	n
COc1ccc(NC(=O)CN2C(=O)NC3(CCCCC3C)C2=O)cc1OC (stereo not drawn)	n	n	n	n	n
C=CCN=C(NC#N)SCC(=O)c1cccc(OC)c1	n	n	n	n	n
CC1=C(C(=O)Nc2cccc(C(=O)N3CCC(C(N)=O)CC3)c2)SCCO1	n	n	n	n	n
O=C1c2ccccc2C(=O)C1c1ccc(Cl)cc1	n	n	n	n	n
O=C(CSc1nncs1)N1CCN(C(=O)c2ccco2)CC1	n	n	n	n	36.5
O=C(O)C(c1ccccc1)C1(O)CC2CCC1C2 (stereo not drawn)	n	n	n	n	n
O=C(NCc1cc(Cl)cc(Cl)c1)c1csc([C@@H]2C[C@H](O)[C@@H](CO)O2)n1	n	n	n	n	n
N#CC1=C(N)Oc2nc[nH]c(=O)c2C1c1cccs1 (stereo not drawn)	n	n	n	n	n
Cc1cc(NC(=O)c2ccccc2F)nc2c1c(=O)oc1ccccc12	n	n	n	n	22
CN(CCc1ccccc1)c1cc2c(c3c1ccn3C)C1CCC2O1 (stereo not drawn)	n	n	n	n	n
Cc1ccccc1N1CC(C(=O)Nc2ccc(S(=O)(=O)N3CCOCC3)cc2)CC1=O (stereo not drawn)	n	n	n	n	n
COc1ccc(-n2cnnc2SCC(=O)Nc2cccnc2Cl)cc1	n	n	n	n	21.3
CC(C)=CC(=O)NCC1CCN(C(=O)C(=O)c2cc3ccccc3o2)CC1	x	n	n	n	n
CC(C)(C)N(Cc1cn(Cc2ccccc2)nn1)S(=O)(=O)c1ccc(F)cc1Br	x	x	n	n	n
CC(C)OCCCNC(=S)NNC(=O)C(c1ccccc1)c1ccccc1	n	n	n	n	22
COC(=O)c1c(C)[nH]c(C(=O)COC(=O)Cn2cc(C(F)(F)F)ccc2=O)c1C	n	n	n	n	82.2
COC(=O)C1SCC2C(=O)N(Cc3ccc(F)cc3)CC(=O)N21 (stereo not drawn)	n	n	n	n	21.5
COc1ccc(NC(=S)Nc2ccc(C)c(Cl)c2)cc1OC	n	n	n	n	n
COc1ccc(NC(=O)c2cc3ccccn3n2)cc1	n	n	n	n	29.5
CN(CC#CC1(O)c2ccccc2-c2ccccc21)Cc1ccccc1	n	n	n	n	22.8
COc1ccc(C(=O)CCc2ccc(OC)c(OC)c2)cc1	n	n	n	n	n
SMILES	Rin1-Abl PPI inh	TCR CD3 inh	MBD2 DNA inh	LEDGF integ inh	UHRF1 MBD2 ctr
COc1cccc2c1C(=O)c1c(O)c3c(c(O)c1C2=O)C[C@@](O)(C(=O)CO)C[C@@H]3O[C@H]1C[C@H](N)[C@@H](O)[C@H](C)O1	n	x	x	x	x
O=C(O)c1cccc(-n2cccc2/C=C2/NC(=O)N(c3cccc(Cl)c3)C2=O)c1	n	n	n	n	27.4
Clc1ccccc1Cc1noc(CN2CCN3CCCC3C2)n1 (stereo not drawn)	n	n	n	n	29
O=C(COC(=O)/C=C/c1cccc(C(F)(F)F)c1)NCc1ccco1	n	n	n	28.4	n
O=C(O)c1cccc(N/N=C/c2cccc3ccccc23)c1	n	n	n	n	42
CC(C)(C)NC(=S)N/N=C/c1c(Cl)cccc1Cl	n	n	n	n	36.0
O=C(O)CCc1ccc(-c2ccccc2)n1Cc1ccco1	n	n	n	18	n
COc1cc(C2C(C#N)=C(N)Oc3cc(C)oc(=O)c32)cc(OC)c1OC (stereo not drawn)	n	n	n	n	n
Cc1cc(NC(=O)CN(C)C)c([N+](=O)[O-])cc1C	n	n	n	n	42
COC(=O)c1ccc2nc(-c3ccccc3)c(Cc3ccsc3)n2c1	n	n	n	n	22.2

Screens deposited in PubChem BioAssay by The Scripps Research Institute Molecular Screening Center.
